Results as given in PubChem BioAssay AID1159580 (chemical genetic matrix, 2015).
The whole screen tested about 5,500 compounds, of which about 2,000 (36%) were called active. Not shown: some 18% with an inconclusive outcome. Cut-off read from the data, not from the text of the source: active = normalized growth mostly below about 0.91 (no sharp cut-off); inconclusive = no clear call, values can overlap the other calls; inactive = mostly above about 0.92. This is one part of the list.

Assay: chemical genetic growth profiling, strain panel (AID 1159580);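 note: tested at 20 µM; growth read once vehicle control cultures reached saturation at 30 °C; 1 = growth at the plate median or of vehicle wells; lower values mean less growth of the strain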
Settings: S. cerevisiae deletion strains, growth OD

Measured: normalized growth

N[C@@H](Cc1ccc(F)cc1)C(=O)O
inactive: locus YAL013W, strain DEP1, hits give low values 1.01 | locus YAL040C, strain CLN3, hits give low values 0.992 | locus YCL061C, strain MRC1 (second series), hits give low values 0.995 | locus YDR363W, strain ESC2, hits give low values 1.01 | locus YER002W, strain NOP16, hits give low values 0.99 | locus YNL153C, strain GIM3, hits give low values 0.995 | locus YNL175C, strain NOP13, hits give low values 0.978 | locus YNL197C, strain WHI3, hits give low values 0.995 | locus YNL224C, strain SQS1, hits give low values 0.967 | locus YNL322C, strain KRE1, hits give low values 1 | locus YOR083W, strain WHI5 (second series), hits give low values 0.988 | locus YPL055C, strain LGE1, hits give low values 0.99
